Consider 13 molecules from PubChem BioAssay (NCI).

The structures appear in SMILES notation. This is part of a sample that, as a whole, favours compounds with a hit. Of some 83,000 tested, about 20% had one in any assay.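 Cell lines were cultured in 96-well plates, exposed to a single compound concentration, and assessed for percent growth 48 hours later.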 Values without a mark were called inactive. The source made the active and inactive calls. Rule for the calls: active = growth percent below 10; inactive = the rest.

Holding throughout (assay): NCI-60 one-dose screen, 48 h (100 = growth as untreated, 0 = no growth, -100 = all killed)
Common to all, as to conditions: 10 µM unless noted

Experiment [1] deals with NCI-H23 lung.
For experiment [2], the system named is NCI-H226 lung.
For experiment [3], the system named is NCI-H322M lung.
Experiment [4] relates to HOP-62 NSCLC.
The test system of experiment [5] is NCI-H460 lung.
Experiment [6] deals with HOP-92 NSCLC.
In experiment [7] the test system is NCI-H522 lung.
Experiment [8] relates to A549/ATCC NSCLC.
For experiment [9], the system named is 786-0 renal.
Experiment [10] concerns COLO 205 colon.

`O=C(CC1(O)C(=O)Nc2ccc(Cl)cc21)c1ccc(C(=O)NCC2CCC3(CC2)OOC2(CCCCC2)OO3)cc1` (stereo not given): the growth is 32.1% in experiment [1]; 53.3% in [2]; 77.7% in experiment [3]; -55.4% (active) in experiment [4]; -55.4% (active) in [5]; -70.3% (active) in experiment [6]. Further, the growth in experiment [7] is -1.69% (active); in experiment [8] it was -55.4% (active); in experiment [9], -65.6% (active); in [10], 1.29% (active).

Turning to `C=C(C)[C@@]12OC3(/C=C/C=C/CCCCC)O[C@@H]1[C@@H]1[C@@H]4O[C@]4(CO)[C@@H](O)[C@]4(O)C(=O)C(C)=C[C@H]4[C@@]1(O3)[C@H](C)[C@H]2OC(=O)c1ccccc1`, the growth in experiment [1] is 46.3%; in experiment [2], 79.2%; in [3], 76.6%; in experiment [4] it was 22.5%; in experiment [5] it was 22.1%; in [6], 35.1%. For the same molecule, the growth is 78.8% in [7], 32.8% in experiment [8], 45.8% in [9] and 4.17% (active) in experiment [10].

For `COC(=O)C12CC(NC(=O)c3csc([C@@H](C[C@H](C(C)C)N(C)C(=O)[C@@H](NC(=O)[C@H]4CCCCN4C)C4CC4)OC(C)=O)n3)(C1)C2`, the growth was 29.4% in experiment [1]; 14.6% in experiment [2]; 45% in experiment [3]; 6.31% (active) in experiment [4]; 7.21% (active) in experiment [5]; 18.7% in experiment [6]. In addition, the growth in experiment [7] was -4.14% (active); in [8], 13%; in experiment [9], 24.5%; in [10], -64.5% (active).

For the molecule `C#Cc1ccc2c(c1)C(c1ccccc1)=NCC(=O)N2C`, the growth in [1] is 63.3%; in [2], 69%; in experiment [3], 77.7%; in experiment [4], 49.8%; in experiment [5], 17.4%; in [6], 72.2%. Besides, the growth in [7] was 9.39% (active); in experiment [8], 53.6%; in experiment [9] it was 59%; in experiment [10], 15.8%.

As for `CS(=O)(=O)CCN1CC2CCCC(C2)C1`, the growth is 99.7% in experiment [1]; 121% in [2]; 127% in experiment [3]; 103% in [4]; 110% in experiment [5]; 109% in experiment [6]. For the same molecule, the growth is 97.9% in experiment [7], 99.9% in [8], 95.6% in experiment [9] and 99% in [10].

As for `Cc1sc2c(c1C)C(c1ccc(Cl)cc1)=N[C@@H](CC(=O)OC(C)(C)C)c1nnc(C)n1-2`, the growth was 28.5% in experiment [1]; 71.8% in experiment [2]; 37.3% in [3]; 36.8% in [4]; 39.9% in experiment [5]; 21.2% in [6]. In addition, the growth was 2.71% (active) in experiment [7], 37.9% in [8], 46% in [9] and 19.3% in experiment [10].

On to `CC(C)=CCc1c(O)c(C(=O)CC(C)C)c(O)c2c(-c3ccccc3)cc(=O)oc12`, for which the growth in experiment [1] was 26.8%; in experiment [2], 47.4%; in experiment [3] it was 63.2%; in experiment [4] it was 84.2%; in experiment [5], 27.9%; in experiment [6] it was -13.2% (active). For the same molecule, the growth was 31.5% in experiment [7], 54.6% in [8], 66.2% in experiment [9] and 83.1% in experiment [10].

As for `N#CC1(c2ccccc2)CCN(Cc2ccccc2)CC1`, the growth was 98.9% in experiment [1]; 101% in experiment [2]; 144% in experiment [3]; 106% in [4]; 104% in [5]; 51.8% in experiment [6]. The growth was 92.6% in [7], 99.5% in [8], 101% in experiment [9] and 105% in experiment [10].

Take `CC(=O)O[C@H](C[C@H](C(C)C)N(C)C(=O)[C@@H](NC(=O)[C@H]1CCCN1C)C(C)C)c1nc(C(=O)N[C@@H](Cc2ccccc2)C[C@H](C)C(=O)O)c(C)s1`: the growth in experiment [1] was 30.3%; in [2], 54.8%; in experiment [3] it was 52%; in experiment [4], 29.7%; in experiment [5], 5.67% (active); in [6], 16.5%. Also, the growth in experiment [7] was -24.7% (active); in experiment [8], 13.3%; in experiment [9], 22.4%; in [10] it was -63.2% (active).

Turning to `CC(CC1CCCCC1)NCc1ccccc1` (stereo not given), the growth in experiment [1] was 85.7%; in experiment [2], 101%; in experiment [3] it was 95%; in experiment [4], 102%; in experiment [5], 105%; in experiment [6], 80.1%. The growth in experiment [7] is 94.6%; in [8], 98.2%; in experiment [9] it was 99.9%; in experiment [10], 103%.

As for `CCOC(=O)[C@@H](C)C[C@H](Cc1ccccc1)NC(=O)c1csc([C@@H](C[C@H](C(C)C)N(C)C(=O)[C@@H](NC(=O)[C@H]2C[C@H](O)CCN2C)C(C)C)OC(C)=O)n1`, the growth in experiment [1] is 30.7%; in [2], -29.5% (active); in experiment [3] it was 43.3%; in experiment [4], 10.7%; in experiment [5] it was 5.02% (active); in experiment [6], 26.3%. Besides, the growth in experiment [7] was -39% (active); in [8], 13.5%; in experiment [9], 11.2%; in experiment [10] it was -61.4% (active).

As to `CCCCCCCCCCCCCCCCCCOc1ccccc1COP(=O)(O)OOCC[N+](C)(C)C`, the growth is 1.55% (active) in experiment [1]; 42% in experiment [2]; 87.6% in experiment [3]; 3.04% (active) in [4]; 37.1% in experiment [5]; -27.7% (active) in experiment [6]. Also, the growth is 21% in [7], 35.1% in experiment [8], 9.57% (active) in experiment [9] and -30.3% (active) in [10].

As for `COC(=O)[C@@H](C)C[C@H](Cc1ccccc1)NC(=O)c1csc([C@@H](C[C@H](C(C)C)N(C)C(=O)[C@@H](NC(=O)[C@H]2CCCCN2C)C(C)C)OC(C)=O)n1`, the growth in [1] was 23.7%; in [2], 32.4%; in experiment [3], 46.8%; in experiment [4] it was 0.881% (active); in [5], 2.4% (active); in experiment [6], -13.5% (active). Besides, the growth in [7] was -31.7% (active); in [8] it was 14%; in [9], 4.12% (active); in experiment [10], -69.9% (active).
